The record followed here is PubChem BioAssay AID731 (The Scripps Research Institute Molecular Screening Center, 2007).

The campaign covered roughly 200,000 compounds. About 520 (0.26%) were called active. The sample holds actives, similar compounds and a random draw of the others, so the mix is not that of the screen. Cut-off read from the data, not from the text of the source: active = activation above about 23%; inactive = the rest.

Peroxisome proliferator-activated receptor gamma (Homo sapiens), sequence (P37231 whole entry, looked up): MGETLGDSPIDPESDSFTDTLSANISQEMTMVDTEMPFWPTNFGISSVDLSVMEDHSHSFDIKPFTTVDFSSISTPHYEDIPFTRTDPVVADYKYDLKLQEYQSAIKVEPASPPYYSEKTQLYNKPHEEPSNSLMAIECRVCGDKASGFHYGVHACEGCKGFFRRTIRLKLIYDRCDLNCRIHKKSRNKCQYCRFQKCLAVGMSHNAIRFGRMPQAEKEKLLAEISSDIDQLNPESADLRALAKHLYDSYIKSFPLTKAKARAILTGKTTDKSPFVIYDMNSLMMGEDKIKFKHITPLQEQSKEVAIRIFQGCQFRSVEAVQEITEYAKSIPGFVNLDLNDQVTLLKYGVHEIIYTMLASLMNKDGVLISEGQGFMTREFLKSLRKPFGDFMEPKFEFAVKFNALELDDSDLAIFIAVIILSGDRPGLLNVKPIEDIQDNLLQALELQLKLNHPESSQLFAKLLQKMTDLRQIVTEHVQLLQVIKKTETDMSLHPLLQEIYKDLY

This assay has as its target Peroxisome proliferator-activated receptor gamma (Homo sapiens) (UniProt P37231). Description: PPARgamma agonists recruiting SRC-3 coactivator, primary screen, biochemical (AID 731).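 Note: 0% = DMSO and 100% = reference agonist.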 The conditions noted are these: biochemical PPARgamma/SRC-3 coactivator recruitment assay; at 8 µM; hits give high values.
On to `O=C(/C=C/c1cn(-c2ccccc2)nc1-c1ccc2c(c1)OCCO2)NCCCN1CCOCC1`, for which the activation was 5.25% (inactive).
In the case of `CN1CCC(OC(=O)COc2ccc(Cl)cc2Cl)CC1` it was -2.65% (inactive).
The result for `N#Cc1c(-c2ccc(F)cc2)cc(C2CC2)nc1SCC(=O)c1cccs1` reads -1.78% (inactive); that for `CCc1nnc(NS(=O)(=O)c2ccc(NC(=S)NC(=O)c3cccs3)cc2)s1`, 2.44% (inactive); that for `CCCCCOc1ccc(/C=C/C(=O)NCCc2nc3ccccc3[nH]2)cc1OC`, 0.87% (inactive).
Consider `O=C(COC(=O)/C(=C/c1cccs1)c1cccs1)NCc1ccccc1Cl`, for which the activation was 3.76% (inactive).
The result for `CCN(CC)c1ccc2cc(C(=O)O)c(=O)oc2c1` reads 1.62% (inactive).
The result for `CC(C)C(c1nnnn1C(C)(C)C)N1CCN(Cc2cccnc2)CC1` (stereo not given) reads 4.42% (inactive).
Turning to `NS(=O)(=O)c1ccc(CCNC(=O)c2ccc([N+](=O)[O-])cc2[N+](=O)[O-])cc1`, the activation was 6.7% (inactive).
In the case of `CCOc1ccc(NC(=O)CCC(=O)n2nc(C)cc2C)cc1` it was 19.2% (inactive); in that of `NS(=O)(=O)c1ccc(NC(=O)COC(=O)CCc2c[nH]c3ccccc23)cc1`, 1.02% (inactive); in that of `CN(C)c1ccc(C(CC(=O)O)C(=O)O)cc1` (stereo not given), 5.46% (inactive).
As to `O=[N+]([O-])c1ccc(Sc2n[nH]c(-c3ccco3)n2)nc1`, the activation is 2.58% (inactive).
The result for `COc1cccc(-n2c(=S)sc3c(=O)n(-c4ccccc4OC)c(SCC4OCCO4)nc32)c1` reads -1.02% (inactive); that for `C/C(=N\NS(=O)(=O)c1ccc(Cl)cc1)c1ccc(NC(=O)c2ccco2)cc1`, 7.63% (inactive); that for `COC(=O)c1ccccc1SC1CC(=O)N(c2cccc(C)c2)C1=O` (stereo not given), 33% (active).
For `CC(=O)NS(=O)(=O)c1ccc(NC(=O)C2C3C=CC(C3)C2C(=O)O)cc1` (stereo not given), the activation is 0.92% (inactive).
`Cc1cc(=O)oc(C)c1C(=O)NCCN(C)Cc1ccccc1`: the activation was 1.75% (inactive).
Turning to `Cc1cccc(OCc2nnc(SCC(=O)N3CCN(C(=O)c4ccco4)CC3)n2C)c1C`, the activation was 9.2% (inactive).
The result for `CCc1ccc(C(=O)OCC(=O)Nc2cccc(S(=O)(=O)NC3=NCCCCC3)c2)cc1` reads -1.75% (inactive); that for `Cn1c(=O)cc(SCC(=O)N2CCCC2)c2cc(Cl)ccc21`, 39.3% (active).
Take `COc1ccc(N(C)S(=O)(=O)c2cccc3nsnc23)cc1`: the activation is -0.54% (inactive).
In the case of `Cc1ccc(C(=O)N/C(=C\c2ccco2)C(=O)N2CCSCC2)cc1C` it was -0.93% (inactive).
Take `COc1ccc(C(CC(=O)Nc2ccc(C)cc2)NC(=O)C(F)(F)F)cc1` (stereo not given): the activation is 1.26% (inactive).
The result for `CC(=O)c1ccc(-n2nnnc2SCC(=O)N2CCN(C(=O)c3ccco3)CC2)cc1` reads 0.9% (inactive).
The result for `CCN(CCCNC(=O)CSc1cc(=O)n(C)c2cc(Cl)ccc12)Cc1ccccc1` reads 42.4% (active); that for `CCNCCC(=O)N1c2ccccc2Sc2ccc(NC(=O)OCC)cc21`, -12.4% (inactive).
Turning to `N#Cc1ccccc1Sc1ccccc1C(=O)OCC(=O)NC1CCCCC1`, the activation was -1.17% (inactive).
In the case of `Cc1cc(C)nc(NC(=O)c2cccc([N+](=O)[O-])c2)c1`, the activation was 2.34% (inactive).
In the case of `CCOc1ccc(NC(=O)CSc2nc3ccccc3c(=O)n2Cc2cccs2)cc1` it was -1% (inactive); in that of `COc1cc(NC(=O)c2cc([N+](=O)[O-])ccc2Br)ccc1NC(=O)c1ccco1`, -4.35% (inactive).
For `Cc1ccc2cc(C#N)c(NCCNC(=S)NCCCN3CCOCC3)nc2c1`, the activation is 1.37% (inactive).
In the case of `O=C(/C=C/Nc1ccccc1OC(F)(F)F)C(F)(F)F` it was 1.89% (inactive); in that of `COC(=O)Cc1ccc(NC(=S)NCc2ccco2)cc1`, -0.79% (inactive); in that of `O=C(CN1CCN(c2ncccn2)CC1)Nc1ccccc1C(F)(F)F`, -0.44% (inactive).
The result for `Cc1ccn(CC(=O)N2N=C(C(F)F)CC2(O)C(F)F)n1` (stereo not given) reads 3.61% (inactive).
On to `Cc1ccccc1-c1n[nH]c(=S)n1C`, for which the activation was 2.22% (inactive).
In the case of `Cc1ccc(Cl)cc1NC(=O)C1CCN(S(C)(=O)=O)CC1` it was -1.48% (inactive); in that of `CC(=O)Cc1nsc(NC(=O)c2ccc(Cl)cc2Cl)n1`, -0.15% (inactive).
With `N#C/C(=C(\O)C(F)(F)F)c1nnc2n1CCCCC2`, the activation was -0.75% (inactive).
The result for `CN(C)N(C)C(=O)C(O)(c1ccccc1)c1ccccc1` reads 3.14% (inactive); that for `COc1cc(NS(=O)(=O)c2ccc(NC(=O)CN3C(=O)c4ccccc4C3=O)cc2)ncn1`, 4.24% (inactive); that for `CCn1c(=O)cc(SCC(=O)NCc2ccc3c(c2)OCO3)c2ccccc21`, 31.8% (active).
For `Cc1cccc(NC(=O)c2cc([N+](=O)[O-])ccc2N2CCN(C)CC2)c1`, the activation was 4.61% (inactive).
As for `COc1ccc(OCC(=O)Nc2ccc(N3CCC(C)CC3)cc2)cc1`, the activation is 1.65% (inactive).
In the case of `O=C(O)Cc1sc(-c2ccccc2)nc1-c1cccs1` it was 25.3% (active); in that of `O=S(=O)(c1ccc(F)cc1)N1CCN(C(=S)NC2CCCC2)CC1`, 1.45% (inactive); in that of `COC(=O)CCc1sc(Nc2ccc(Br)cc2)nc1-c1ccc(OC)cc1`, 4.66% (inactive).
The result for `COc1ccc(S(=O)(=O)N2CCOCC2)c(C)c1C` reads 13.6% (inactive); that for `O=C(CSc1nc2c(cnn2-c2ccc(F)cc2)c(=O)[nH]1)N1CCCCCC1`, -0.08% (inactive); that for `CCc1nnc(NS(=O)(=O)c2ccc(NC(=S)NC(=O)/C=C/c3cccs3)cc2)s1`, 22.6% (active).
The result for `O=C(Nc1cccc(C(F)(F)F)c1)c1cnccn1` reads 12.3% (inactive).
Consider `COc1ccccc1CCNC(=O)CSc1nnc2ccc(-c3cccnc3)nn12`, for which the activation is 2.38% (inactive).
In the case of `CCN(CC)CCCNC(=O)c1cc(-c2cccc(Cl)c2)on1` it was -5.33% (inactive).
In the case of `CCn1c(C(C)C)n[nH]c1=S`, the activation was 1.32% (inactive).
As to `Cc1cccc(OCc2ccc(C(=O)Nc3ccc(F)cc3)cc2)c1`, the activation was -4.26% (inactive).
In the case of `Cc1ccc(C2C3=C(Nc4[nH]n(-c5ccccc5)c(=O)c42)c2ccccc2C3=O)cc1` (stereo not given) it was 1.23% (inactive).
The result for `O=C(O)COc1ccc(/C=N/O)cc1Br` reads 3.92% (inactive).
The result for `Cc1cc[n+](-c2[nH]c(=O)sc2/C=N/NC(=O)c2ccccc2[O-])cc1C` reads 1.17% (inactive); that for `COCCN(C(=O)CCC(=O)Nc1nccs1)C(C(=O)NC(C)(C)C)c1ccc(Cl)cc1` (stereo not given), 8.27% (inactive).
